# Laboratory results from PubChem BioAssay.
# Calls of active or inactive are those of the source.
# What was measured:
# [1] = test system: XIP peptide (Xip251-270) binding; assay: XIP fragment 251-270 binding compounds – biochemical, small-molecule microarray, fluorescence 635/667 nm, 0.1 µg/mL protein, primary screen (AID 1182); details: fluorescent protein binding, 635 nm, higher = more signal, called active from +8 up or from −8 down
# XIP peptide (Xip251-270) = assay: compounds binding XIP fragment 251-270 – biochemical, small-molecule microarray, fluorescence 635/667 nm, 0.5 µg/mL protein, primary screen (AID 1183); details: fluorescence 635 nm, higher = more signal
# [2] = blood-stage malaria parasite viability loss – strain 3D7, DAPI fluorescence, 100 nL, primary screen (AID 1184);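 further: parasites grown inside human red blood cells in medium with human serum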; details: P. falciparum 3D7 growth, 3 d, higher = more signal
# [3] = target: Homeobox protein Hox-A13 (Mus musculus) (UniProt Q62424); assay: disruptors of Hoxa13 oligonucleotide interaction – biochemical, fluorescence polarization, labeled oligonucleotide, primary screen (AID 1185); details: Hoxa13:DNA binding, 15 min, higher = more signal, called active from +8 up or from −8 down
# Sequence of Homeobox protein Hox-A13 (Mus musculus) (Q62424 whole entry, looked up): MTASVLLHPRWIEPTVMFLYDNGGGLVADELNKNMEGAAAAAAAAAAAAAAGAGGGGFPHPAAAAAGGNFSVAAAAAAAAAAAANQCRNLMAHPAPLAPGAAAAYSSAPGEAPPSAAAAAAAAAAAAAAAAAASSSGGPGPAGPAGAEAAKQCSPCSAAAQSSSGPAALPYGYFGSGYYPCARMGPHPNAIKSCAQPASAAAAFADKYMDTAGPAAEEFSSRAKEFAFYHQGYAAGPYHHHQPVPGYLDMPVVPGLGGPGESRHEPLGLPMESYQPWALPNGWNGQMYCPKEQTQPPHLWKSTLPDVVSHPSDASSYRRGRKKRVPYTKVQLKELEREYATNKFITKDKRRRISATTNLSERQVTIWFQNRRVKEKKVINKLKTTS
Structure (SMILES),composite z-score [1],composite z-score (XIP peptide (Xip251-270)),z-score [2],z-score [3]
O=C1[C@H]2CCn3c(=O)n(Cc4cc5c(cc4Cl)OCO5)c(=O)n3[C@H]2[C@H](O)[C@@H]2O[C@H]12,0.188 (inactive),0.639,0.0829,-0.543 (inactive)
CO[C@H]1COC(=O)CC=C[C@@H](C)COC(=O)[C@H]2CCCN2C(=O)CC=C[C@H]1C,0.0735 (inactive),0.286,0.655,-0.292 (inactive)
CCOC(=O)CCN1C(=O)[C@H]2[C@H]3[C@H](O)[C@H](O)CC(=NOCC=C(C)CCC=C(C)C)[C@@H]3CC[C@H]2C1=O,0.257 (inactive),0.613,0.664,-1.21 (inactive)
CO[C@@H]1COC(=O)[C@H](CCSC)NC(=O)CC=C[C@@H](C)COC(=O)[C@@H]2CCCN2C(=O)CC=C[C@H]1C,0.665 (inactive),0.352,-0.494,0.213 (inactive)
C[C@@H]1C=CCC(=O)OC[C@H](C)C(=O)N[C@@H](Cc2ccccc2)C(=O)OC1,-0.478 (inactive),-0.0947,-1.55,2.57 (inactive)
COc1ccc(COC(=O)NN=C2C[C@@H](O)[C@@H](O)[C@@H]3[C@@H]4C(=O)N(Cc5ccccc5)C(=O)[C@@H]4CC[C@@H]23)cc1,-0.662 (inactive),0.0404,0.0711,0.19 (inactive)
C[C@@H]1CC[C@H]2C(=O)O[C@@H](COc3ccc(C(C)(C)C)cc3)CN2[C@H]1c1ccc(Br)cc1,-0.382 (inactive),0.619,0.907,0.503 (inactive)
C[C@H]1CC[C@@H](C(=O)O)N[C@@H]1c1cccc(N2CCCC2=O)c1,0.641 (inactive),-0.397,0.752,-0.0351 (inactive)
CC(C)[C@@H](OCc1ccccc1)[C@H](C)C=NO[C@@H](C)c1cn([C@H](CO)Cc2ccccc2)nn1,0.334 (inactive),-0.0098,0.949,-5.22 (inactive)
COc1ccc(COC(=O)NN=C2C[C@@H](O)[C@@H](O)[C@@H]3[C@@H]4C(=O)N(C5CCCCC5)C(=O)[C@@H]4CC[C@@H]23)cc1,0.524 (inactive),0.0499,-1.07,-4.36 (inactive)
C[C@@H]1CC[C@H]2C(=O)N3[C@@H](CC[C@@H](C)[C@@H]3c3ccc(Br)cc3)C(=O)N2[C@H]1c1ccc(Br)cc1,-0.22 (inactive),0.335,-0.212,-3.21 (inactive)
CO[C@H]1COC(=O)CCC[C@H](C)[C@@H](OC)COC(=O)CC=C[C@@H]1C,-0.294 (inactive),0.003,-0.809,0.544 (inactive)
C=CC[C@@H]1C=C[C@H](ON=C2C[C@@H](O)[C@@H](O)[C@@H]3[C@@H]4C(=O)N(CC)C(=O)[C@@H]4CC[C@@H]23)[C@@H](CO)O1,-0.192 (inactive),-1.06,-0.689,0.0713 (inactive)
COC(=O)[C@@H]1CC[C@H](C)[C@@H](c2ccc(C)cc2)N1C(=O)c1ccc(C=NOC[C@H]2O[C@H](c3ccccc3)C=C[C@@H]2Oc2ccc(OC)cc2)cc1,0.176 (inactive),0.313,-1.14,-0.0628 (inactive)
COC(=O)[C@@H]1CC[C@H](C)[C@@H](c2ccc(Br)cc2)N1C[C@H](O)CN=[N+]=[N-],1.12 (inactive),-0.135,-0.637,-2.93 (inactive)
CC(C)[C@H](NC(=O)OC(C)(C)C)[C@@H](O)CC(=O)C(C)(C)C,-0.232 (inactive),-0.19,0.227,-0.092 (inactive)
CSCC[C@@H]1NC(=O)CC=C[C@@H](C)COC(=O)[C@H](C)COC1=O,0.439 (inactive),0.8,0.461,0.0971 (inactive)
CO[C@H]1COC(=O)CC=C[C@H](C)[C@H](OC)COC(=O)[C@@H](C)NC(=O)CC=C[C@@H]1C,0.533 (inactive),0.356,-0.205,-0.75 (inactive)
CO[C@H]1COC(=O)[C@H](C)COC(=O)[C@H](C)NC(=O)CC=C[C@H]1C,0.126 (inactive),0.506,0.0087,-0.299 (inactive)
CCN1C(=O)[C@H]2[C@H]3[C@H](O)[C@H](O)CC(=NNC(=O)OCc4ccccc4)[C@@H]3CC[C@H]2C1=O,-0.425 (inactive),-0.0369,1.14,-0.144 (inactive)
CCOC(=O)CCN1C(=O)[C@H]2[C@H]3[C@H](O)[C@H](O)CC(=O)[C@@H]3CC[C@H]2C1=O,0.0603 (inactive),0.61,-0.0726,-2.98 (inactive)
CC(C)(C)N1C(=O)[C@H]2[C@H]3[C@H](O)[C@H](O)CC(=NNC(=O)OCc4ccccc4)[C@H]3CC[C@H]2C1=O,-0.401 (inactive),0.764,-1.37,-3.42 (inactive)

Structure (SMILES),composite z-score [1],composite z-score (XIP peptide (Xip251-270)),z-score [2],z-score [3]
CCN1C(=O)[C@H]2[C@H]3[C@H](O)[C@H](O)CC(=NO[C@@H](C)c4cc(-c5c(C)cc(C)cc5C)no4)[C@@H]3CC[C@H]2C1=O,0.359 (inactive),0.811,0.563,-6.73 (inactive)
COc1cccc([C@H]2Oc3ccc(OC)cc3C(=NOCC[C@@H]3C=C[C@H](OC(C)=O)[C@@H](COC(C)=O)O3)[C@@H]2O)c1,0.451 (inactive),0.206,0.956,-5.39 (inactive)
C=CC[C@@H]1C=C[C@H](ON=CC[C@@H]2C=C[C@H](OC(C)=O)[C@@H](COC(C)=O)O2)[C@@H](CO)O1,0.571 (inactive),0.749,0.422,-0.273 (inactive)
CC(C)(C)N1C(=O)[C@H]2[C@H]3[C@H](O)[C@H](O)CC(=NOC[C@@H](O)COCc4ccco4)[C@H]3CC[C@H]2C1=O,0.0133 (inactive),0.72,-0.62,0.976 (inactive)
CO[C@H]1COC(=O)CCC[C@H](C)[C@H](OC)COC(=O)CC=C[C@@H]1C,0.239 (inactive),0.0648,-0.116,-0.695 (inactive)
COC(=O)[C@H](C)NC(=O)CCC1CC(OC(=O)NCCc2ccc(F)cc2)CC2(CCCC(COC(=O)NCC3CCCCC3)O2)O1 (stereo partly specified),-0.0255 (inactive),0.526,-2.07,-2.56 (inactive)
COc1ccc(COC(=O)NN=C2C[C@@H](O)[C@@H](O)[C@@H]3[C@@H]4C(=O)N(C[C@@H]5CCCO5)C(=O)[C@@H]4CC[C@H]23)cc1,-0.0696 (inactive),-0.239,-0.534,0.459 (inactive)
CCOC(=O)[C@H](CC(C)C)NC(=O)CCC1CC(OC(=O)NCCc2ccc(F)cc2)CC2(CCCC(COC(=O)NCc3cccc4ccccc34)O2)O1 (stereo partly specified),-0.008 (inactive),0.24,-1.48,-5.81 (inactive)
CC1(C)O[C@H]2O[C@H]([C@H](O)CON=C3[C@H]4CCn5c(=O)n(-c6ccccc6)c(=O)n5[C@H]4[C@H](O)[C@@H]4O[C@H]34)[C@H](O)[C@H]2O1,0.469 (inactive),-0.0051,-0.511,-0.437 (inactive)
O=C1[C@H]2[C@H]3[C@H](O)[C@H](O)CC(=NOCc4ccccc4)[C@H]3CC[C@H]2C(=O)N1C1CCCCC1,0.288 (inactive),0.714,-0.369,0.449 (inactive)
O=C1[C@H]2[C@H]3[C@H](O)[C@H](O)CC(=NO[C@@H]4O[C@H](CO)[C@@H](O)[C@H](O)[C@H]4O)[C@@H]3CC[C@H]2C(=O)N1c1cccc(Oc2ccccc2)c1,0.311 (inactive),0.519,-0.197,-1.14 (inactive)
CC(C)C(=O)N[C@H]1CCCN1C(=O)C=Cc1ccccc1,0.934 (inactive),-0.168,-0.64,-2.18 (inactive)
Cc1ccc(C(C)C)n1C(=O)OC(C)(C)C,-0.488 (inactive),-0.0079,0.271,0.936 (inactive)
COc1ccc(COC(=O)NN=C2C[C@@H](O)[C@@H](O)[C@@H]3[C@@H]4C(=O)N([C@@H](C)c5ccccc5)C(=O)[C@@H]4CC[C@H]23)cc1,-0.153 (inactive),-0.273,-0.981,-3.73 (inactive)
CCN1C(=O)[C@H]2[C@H]3[C@H](O)[C@H](O)CC(=NOCC=C(C)CCC=C(C)C)[C@@H]3CC[C@H]2C1=O,-0.544 (inactive),0.615,-0.298,-3.73 (inactive)
CCN1C(=O)[C@H]2[C@H]3[C@H](O)[C@H](O)CC(=NOC[C@@H](O)COCc4ccco4)[C@H]3CC[C@H]2C1=O,0.386 (inactive),0.505,-0.0786,0.366 (inactive)
COc1ccc(-c2cnnc(CCCn3ccnc3-c3ccccc3)n2)cc1,0.0584 (inactive),0.492,-0.964,-3.52 (inactive)
C=CCOCC1CN2[C@@H](CC[C@@H](C)[C@@H]2c2ccc(Br)cc2)C(=O)O1 (stereo partly specified),0.0364 (inactive),-0.104,1.72,-0.43 (inactive)
COc1ccc(COC(=O)NN=C2C[C@@H](O)[C@@H](O)[C@@H]3[C@@H]4C(=O)N(c5cccc(Oc6ccccc6)c5)C(=O)[C@@H]4CC[C@H]23)cc1,-0.538 (inactive),-0.255,-1.34,-3.81 (inactive)
CCOC(=O)[C@H](CC(C)C)NC(=O)CCC1CC(OC(=O)NCCc2ccc(F)cc2)CC2(CCCC(COC(=O)NCCOC)O2)O1 (stereo partly specified),0.0029 (inactive),0.39,-1.9,-6.12 (inactive)
CO[C@H]1COC(=O)[C@H](CCSC)NC(=O)CC=C[C@@H](C)[C@H](OC)COC(=O)[C@@H](OCc2ccccc2)C=C[C@@H]1C,2.65 (inactive),0.358,-0.772,-1.29 (inactive)
CC(=O)OC[C@H]1O[C@H](CC=NOC[C@@H](O)COCc2ccco2)C=C[C@@H]1OC(C)=O,0.084 (inactive),0.479,0.466,-0.226 (inactive)
